Data published in PubChem BioAssay (NCI).
The panel holds about 79,000 compounds, 15% with a hit somewhere; the sample as a whole holds those more often. No stated cut-off is given here; in the data, active means growth inhibition above about 70%; inactive means the rest.

How the values were obtained:
[1] = NCI Yeast Anticancer Drug Screen. Data for the rad50 strain (AID 155);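 further: 0% = growth of vehicle-only cultures of the same strain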; conditions: S. cerevisiae rad50 strain growth inhibition; at 50.0 µM; stronger effect = higher value
How it was run: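 Growth of the mutant yeast was measured after compound exposure and referenced to vehicle-treated cultures.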

[2] = NCI Yeast Anticancer Drug Screen. Data for the mec2-1 strain (AID 157); conditions: S. cerevisiae mec2-1 strain, at 50.0 µM, stronger effect = higher value
How it was run: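 Growth inhibition is read against vehicle-treated controls after compound exposure of the mec2-1 yeast strain, which is defective in DNA damage repair or cell cycle control.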

[3] = NCI Yeast Anticancer Drug Screen. Data for the sgs1 mgt1 strain (AID 161);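 further: 0% = growth of cultures given vehicle only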; conditions: S. cerevisiae sgs1 mgt1 strain, at 50.0 µM, stronger effect = higher value
How it was run: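 Growth of a repair-deficient yeast mutant was monitored after compound treatment and expressed as inhibition relative to vehicle-treated cultures.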

[4] = NCI Yeast Anticancer Drug Screen. Data for the cln2 rad14 strain (AID 165);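 further: 0% = growth equal to vehicle treated cultures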; conditions: S. cerevisiae cln2 rad14 strain, at 50.0 µM, stronger effect = higher value
How it was run: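 Growth inhibition, relative to vehicle-treated controls, is the read-out. The test organism is a yeast strain with defined genetic alterations, cln2 rad14.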

[5] = NCI Yeast Anticancer Drug Screen. Data for the bub3 strain (AID 167); conditions: S. cerevisiae bub3 mutant strain, at 50.0 µM, stronger effect = higher value
How it was run: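 Whole-cell yeast assay. The mutant strain was incubated with compounds, and growth inhibition was determined by comparison with vehicle-treated cells.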

[6] = NCI Yeast Anticancer Drug Screen. Data for the mlh1 rad18 strain (AID 175); conditions: S. cerevisiae mlh1 rad18 strain growth inhibition; at 50.0 µM; stronger effect = higher value
How it was run: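 Cells of a genetically altered yeast strain, deficient in DNA damage repair, were treated with compound. Their growth was then compared with that of vehicle-treated cultures to give inhibition.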

Measured: growth inhibition

Oc1cc2c(cc1C(c1ccc3c(c1)OCO3)N1CCCC1)OCO2 (stereo not given)
inactive: [1] -4.9% | [2] -9.35% | [3] 8.25% | [4] -27.6% | [5] 19.8% | [6] 28.4%

CC(C)(C)NC(=O)NCC1CCCC1NC(=O)NC(C)(C)C (stereo not given)
inactive: [1] 1.45% | [2] -4.95% | [3] 3.65% | [4] -5.45% | [5] 7.35% | [6] -10.4%

C[N+](C)(C)C1CC([N+](C)(C)C)C2c3ccccc3C21 (stereo not given)
inactive: [1] -15.2% | [2] 23.1% | [3] 1.95% | [4] -9.05% | [5] -3.35% | [6] 3.9%

CCCCCCCCCCCCCCCC(=O)OCC(O)CO (stereo not given)
inactive: [1] -28.4% | [2] -0.35% | [3] -6.25% | [4] -167% | [5] -11% | [6] 1.1%

ON=C1c2cc(Cl)ccc2-c2ccc(Cl)cc21
inactive: [1] 5.25% | [2] 4.05% | [3] 18.1% | [4] -40.8% | [5] 5.45% | [6] 16.6%

c1ccc2[nH]c3[nH]c4[nH]c5ccccc5[nH]c4[nH]c3[nH]c2c1
inactive: [1] -29.2% | [2] -9.2% | [3] -20.6% | [4] -6.2% | [5] -8.5% | [6] -11.8%

COc1ccc(O)c2c(=O)ccccc12
inactive: [1] 8.5% | [2] 7.15% | [3] -3% | [4] -13.8% | [5] 5.4% | [6] 5.55%

CCOC(=O)c1ccc(NC(=O)Nc2ccc(OC)c([N+](=O)[O-])c2)cc1
inactive: [1] -5.9% | [2] -3.6% | [3] 12.5% | [4] -15.7% | [5] 17.8% | [6] -5.2%

O=C(c1ccccc1)C1(c2ccccc2)CCCCC1
inactive: [1] 19.6% | [2] 15.6% | [3] 20.1% | [4] -10.6% | [5] 0.45% | [6] 32.6%

CC(C)C(CNC(=S)Nc1ccccc1)(c1ccccc1)c1ccccc1
inactive: [1] 6.9% | [2] 13.1% | [3] 5.25% | [4] 1.85% | [5] 8.95% | [6] 12.8%

CC(CCc1ccccc1)NC1=NCCO1 (stereo not given)
inactive: [1] -9.6% | [2] -12.2% | [3] -16.4% | [4] -23.6% | [5] -1.2% | [6] 2.7%

CC1OCOC1C1OCOCC1OC(=O)c1ccccc1 (stereo not given)
inactive: [1] -5.6% | [2] -5.5% | [3] -15.2% | [4] -14.8% | [5] 25.2% | [6] -5%

O=C(C1C2C=CC(C2)C1C(=O)N1CCCCC1)N1CCCCC1 (stereo not given)
inactive: [1] 2.5% | [2] 25.4% | [3] 13.2% | [4] -1.8% | [5] 12.3% | [6] 11.5%

N#Cc1ccc(NC(=NCC(=O)O)Nc2ccc3ccccc3c2)cc1
inactive: [1] -16.2% | [2] -30.6% | [3] -14.6% | [4] 25.8% | [5] -26.3% | [6] 8.25%

CCOC1OC(C2COC(=O)O2)C(O)C1O (stereo not given)
inactive: [1] 15.8% | [2] 10.6% | [3] -3.85% | [4] -71.2% | [5] 7.4% | [6] -3%

O=C(NC(Cc1c[nH]c2ccccc12)(C(=O)O)C(=O)O)OCc1ccccc1
inactive: [1] 23.1% | [2] 15.1% | [3] 18.7% | [4] 29.1% | [5] 2.1% | [6] 17.8%

Cn1cc(C(=O)c2ccccc2)c2ccccc2c1=O
inactive: [1] 41.5% | [2] -4.4% | [3] 23.8% | [4] 8.25% | [5] 31.9% | [6] 16.4%

CC1=CC(O)C(C(O)(C(F)(F)F)C(F)(F)F)C(C)(C)C1 (stereo not given)
inactive: [1] -26.8% | [2] -41.2% | [3] -9.95% | [4] -4.6% | [5] 0.15% | [6] -1.25%

CC(C)=CCSC(N)N
inactive: [1] 14.4% | [2] 21.1% | [3] 24.1% | [4] 9.35% | [5] 17.4% | [6] -1.7%

CC(C)[C@@H]1NC(=O)[C@@H]2N=C(O[C@H]2C)[C@H](C(C)C)NC(=O)C2N=C1O[C@H]2C
inactive: [1] 11% | [2] 4.75% | [3] 2.15% | [4] 9.45% | [5] 10.3% | [6] -34.1%
